This is an account of results in the antibiotic and cytotoxicity screens of Wong et al. (2023).

The structures appear in SMILES notation. Out of some 39,000 compounds screened, about 500 (1.3%) were called active. This is one part of a sample in which actives are shown more often than they occur.

The test system of this test is S. aureus RN4220. The experiment in a line: growth inhibition call (relative growth <= 0.2). The following applies: 50 µM.
Take `CS(=O)(=O)N1C[C@@H]2OCC[C@@H]2[C@H](C(=O)NCc2cccnc2)C1`: the growth inhibition call is “inactive”. Turning to `O=C(N[C@@H](c1ccc(F)cc1)c1ccc2ccccc2n1)C1CCN(CCOc2ccc(F)cc2)CC1`, the growth inhibition call was “active”. As to `C[C@H]1CN([C@@H](C)CO)C(=O)c2cccc(NS(=O)(=O)c3cn(C)cn3)c2O[C@@H]1CN(C)Cc1ccc(C(=O)Nc2ccccc2N)cc1`, the growth inhibition call is “inactive”. Take `C[C@H](CO)N1C[C@H](C)[C@H](CN(C)C(=O)Nc2ccc(C(F)(F)F)cc2)Oc2c(NC(=O)Nc3ccc(F)cc3)cccc2C1=O`: the growth inhibition call was “inactive”. As to `C[C@@H]1CN([C@H](C)CO)S(=O)(=O)c2ccc(C#CC3CCCCC3)cc2O[C@@H]1CN(C)C(=O)Cc1ccncc1`, the growth inhibition call was “inactive”.

Turning to `CO[C@H](CN(C)C(=O)c1ccccc1F)[C@@H](C)CN([C@@H](C)CO)S(=O)(=O)c1ccc(Cl)cc1`, the growth inhibition call was “inactive”.

In the case of `C[C@H](CO)N1C[C@H](C)[C@@H](CN(C)CC2CC2)OCCCC[C@H](C)Oc2ccc(NC(=O)CCCCCC(=O)Nc3ccccc3N)cc2C1=O`, the growth inhibition call is “inactive”. In the case of `O=C([O-])c1ccccc1-c1c2cc(I)c(=O)c(I)c-2oc2c(I)c([O-])c(I)cc12.[Na+].[Na+]`, the growth inhibition call is “active”. As for `O=S(=O)(O)c1cc(O)ccc1O`, the growth inhibition call was “inactive”. Regarding `C[C@@H]1CN([C@H](C)CO)S(=O)(=O)c2ccc(-c3ccncc3)cc2O[C@H]1CN(C)C(=O)c1ccc2c(c1)OCO2`, the growth inhibition call was “inactive”. Under `C[C@@H]1CCCCO[C@H](CN(C)S(=O)(=O)c2ccccc2)[C@H](C)CN([C@H](C)CO)C(=O)c2cc(NC(=O)Nc3ccc(C(F)(F)F)cc3)ccc2O1` stands “inactive”; under `COc1ccc(NC(=O)N(C)C[C@@H]2Oc3c(NC(=O)Nc4ccc(C(F)(F)F)cc4)cccc3C(=O)N([C@@H](C)CO)C[C@@H]2C)cc1`, “active”; under `CO[C@@H]1CN(C)C(=O)c2ccc(NS(=O)(=O)CC(F)(F)F)cc2OC[C@H](C)N(Cc2nccs2)C[C@H]1C`, “inactive”. In the case of `O=C1c2ccccc2C(=O)c2c(NCCNCCO)ccc(NCCNCCO)c21` it was “inactive”; in that of `Cc1cc(C(=O)Nc2cccc3c2O[C@@H](CN(C)Cc2ccncc2)[C@@H](C)CN([C@@H](C)CO)C3=O)n(C)n1`, “inactive”. Turning to `Cn1c(=O)c2c(ncn2C[C@@H](O)CNc2ccc(Br)cc2)n(C)c1=O`, the growth inhibition call was “inactive”.

Regarding `Cc1noc(C)c1NC(=O)Nc1ccc2c(c1)C(=O)N([C@@H](C)CO)C[C@H](C)[C@H](CN(C)C(=O)Nc1ccc(C(F)(F)F)cc1)O2`, the growth inhibition call is “active”.

With `COc1ccc(NC(=O)N(C)C[C@@H]2OCCCC[C@H](C)Oc3ccc(NC(=O)c4ccncc4)cc3C(=O)N([C@H](C)CO)C[C@@H]2C)cc1`, the growth inhibition call was “inactive”. For `Cc1nn(C)c(COc2ccc(N3CCN(S(=O)(=O)N(C)C)CC3)cc2)c1-c1cccc2c(CCCOc3cccc4ccccc34)c(C(=O)O)n(CCN3CCNCC3)c12`, the growth inhibition call is “inactive”. As for `CNC(=O)Cc1ccccc1`, the growth inhibition call was “inactive”. In the case of `COc1ccc(C[C@H](N)C(=O)N[C@H]2[C@@H](O)[C@@H](n3cnc4c(N(C)C)ncnc43)O[C@@H]2CO)cc1` it was “active”; in that of `O=S1(=O)OC(c2ccc(O)cc2)(c2ccc(O)cc2)c2ccccc21`, “inactive”. In the case of `Cc1noc(C)c1NC(=O)N(C)C[C@@H]1OCCCC[C@@H](C)Oc2ccc(NC(=O)Nc3ccc(F)cc3)cc2C(=O)N([C@@H](C)CO)C[C@H]1C`, the growth inhibition call was “inactive”. `CCCCc1ccc(CC(=O)O)cc1`: the growth inhibition call is “inactive”.

Turning to `O=C(C[C@@H]1CC[C@@H]2[C@H](COC[C@@H](O)CN2C(=O)Nc2ccc(C(F)(F)F)cc2)O1)NCCc1ccncc1`, the growth inhibition call was “active”. For the compound `C=C(NC(=O)C(=C)NC(=O)c1csc(C2=N[C@H]3c4csc(n4)[C@H]4NC(=O)c5csc(n5)[C@H](C(C)(O)[C@@H](C)O)NC(=O)[C@H]5CSC(=N5)C(=CC)NC(=O)[C@H]([C@@H](C)O)NC(=O)c5csc(n5)[C@]3(CC2)NC(=O)[C@H](C)NC(=O)C(=C)NC(=O)[C@H](C)NC(=O)[C@H]([C@H](C)CC)N[C@@H]2C=Cc3c([C@H](C)O)cc(nc3[C@H]2O)C(=O)O[C@@H]4C)n1)C(N)=O` (stereo partly drawn), the growth inhibition call was “inactive”. Under `COc1ccc(S(=O)(=O)N(C)C[C@H]2OCCCC[C@@H](C)Oc3ccc(NC(=O)Nc4ccc(F)cc4)cc3C(=O)N([C@@H](C)CO)C[C@H]2C)cc1` stands “inactive”; under `CN(c1ncccc1CNc1nc(Nc2ccc3c(c2)CC(=O)N3)ncc1C(F)(F)F)S(C)(=O)=O`, “inactive”; under `COC(=O)[C@@H]1N2C(=O)[C@@H](N3C[C@](C)(OC)O[C@@H](Cc4ccccc4)[C@H]3/C=C/C3CC3)[C@H]2SC1(C)C`, “inactive”. Take `C[C@H](CO)N1C[C@H](C)[C@@H](CN(C)Cc2ccc(F)cc2)Oc2ncc(C#Cc3cccnc3)cc2C1=O`: the growth inhibition call was “inactive”. For the compound `C[C@@H]1CN([C@@H](C)CO)C(=O)Cc2cc(NS(=O)(=O)c3ccc(Cl)cc3)ccc2O[C@@H]1CN(C)C(=O)Nc1ccc(C(F)(F)F)cc1`, the growth inhibition call was “inactive”. On to `CC(=O)O[C@H]1C[C@@]2(C)[C@@H](C[C@@H](O)[C@H]3[C@@]4(C)CC[C@@H](O)[C@@H](C)[C@@H]4CC[C@@]32C)/C1=C(\CCC=C(C)C)C(=O)O`, for which the growth inhibition call is “active”. On to `COC(=O)C[C@@H]1CC[C@H]2[C@@H](COC[C@@H](O)CN2S(=O)(=O)c2ccc(F)cc2)O1`, for which the growth inhibition call is “inactive”. Consider `COc1ccc(/C=C/CN2CCC(C(=O)N[C@@H](c3ccc(-c4ccccc4)cc3)c3cnccn3)CC2)cc1`, for which the growth inhibition call is “active”. Take `C[C@@H]1CN([C@H](C)CO)C(=O)c2cccc(NS(C)(=O)=O)c2O[C@@H]1CN(C)S(=O)(=O)c1ccc(F)cc1`: the growth inhibition call is “inactive”.

With `C[C@H](CO)N1C[C@H](C)[C@@H](CN(C)Cc2ccc(-c3ccccc3)cc2)Oc2c(NS(=O)(=O)c3ccc(F)cc3)cccc2C1=O`, the growth inhibition call was “inactive”.

For `COc1ccc(CC(=O)c2ccc(O)cc2O)cc1`, the growth inhibition call was “inactive”. On to `O=C(C[C@H]1CC[C@H]2[C@@H](COC[C@@H](O)CN2C(=O)Nc2cc(Cl)cc(Cl)c2)O1)N1CCOCC1`, for which the growth inhibition call is “inactive”. In the case of `O=C(CN1CCOCC1)NCC[C@H]1CC[C@@H](NC(=O)c2ccccc2F)[C@H](CO)O1`, the growth inhibition call is “inactive”. Regarding `O=C(CCCCC(=O)N/N=C/c1cc(I)cc(I)c1O)NO`, the growth inhibition call was “active”.

On to `CO[C@@H]1CN(C)C(=O)c2ccc(NC(=O)Nc3ccccc3F)cc2OC[C@@H](C)N(Cc2ccccc2C(=O)O)C[C@H]1C`, for which the growth inhibition call was “inactive”. Regarding `O=C(N[C@@H](c1ccccc1)c1ccc2ccccc2n1)C1CCN(Cc2ccc(Oc3ccccc3)cc2)CC1`, the growth inhibition call is “inactive”. For the compound `CNC[C@H]1Oc2ccc(NS(=O)(=O)c3cn(C)cn3)cc2CC(=O)N([C@H](C)CO)C[C@@H]1C`, the growth inhibition call was “inactive”.
